# Assay results taken from the supplement of paper PMC8728848.
# This excerpt belongs to a sample that is enriched for the strongest signals.
# B1: LecRKVI.2 (protein)
# chain: RTTTNFAFRGFNGNQSKIRIEGAAMIKPDGLLRLTDRKSNVTGTAFYHKPVRLLNRNSTNVTIRSFSTSFVFVIIPSSSSNKGFGFTFTLSPTPYRLNAGSAQYLGVFNKENNGDPRNHVFAVEFDTVQGSRDDNTDRIGNDIGLNYNSRTSDLQEPVVYYNNDDHNKKEDFQLESGNPIQALLEYDGATQMLNVTVYPARLGFKPTKPLISQHVPKLLEIVQEEMYVGFTASTGKGQSSAHYVMGWSFSSGGERPIADVLILSELPPPPPNKAKKEGLNS
# Key:
# Assay in all cases: glycan array binding signal (z-score within array); higher = stronger binding
# Settings in all cases: glycan notation: IUPAC condensed, linker removed
# [1] = molecular target: Fuc(a1-2)Gal(b1-3)GalNAc(b1-3)Gal(a1-4)Gal(b1-4)Glc
# Method in brief: (§1)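 Negative Z-scores can be read as non-binding. The Z-score is calculated within each array and then averaged across arrays of one protein sequence at different concentrations or buffers and across linkers. Arrays, 3228 in all, were curated from the Consortium for Functional Glycomics database and kept only where the protein sequence was available.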
# [2] = molecular target: Fuc(a1-2)Gal(b1-3)GlcNAc6S
# Method in brief: as §1
# [3] = molecular target: Fuc(a1-2)Gal(b1-3)[Fuc(a1-4)]GlcNAc
# Method in brief: as §1
# [4] = molecular target: Fuc(a1-2)Gal(b1-3)[Fuc(a1-4)]GlcNAc(b1-3)[Gal(b1-4)GlcNAc(b1-6)]Gal(b1-4)Glc
# Method in brief: as §1
# [5] = molecular target: Fuc(a1-2)Gal(b1-4)GlcNAc(b1-2)Man(a1-3)[Fuc(a1-2)Gal(b1-4)GlcNAc(b1-2)Man(a1-6)]Man(b1-4)GlcNAc(b1-4)GlcNAc
# Method in brief: as §1
# [6] = molecular target: Fuc(a1-2)Gal(b1-4)[Fuc(a1-3)]GlcNAc(b1-3)GalNAc
# Method in brief: as §1
# [7] = molecular target: Fuc(a1-2)Gal3S(b1-4)GlcNAc
# Method in brief: as §1
# [8] = molecular target: Fuc(a1-2)[Gal(a1-3)]Gal(b1-3)GalNAc(b1-3)Gal(a1-4)Gal(b1-4)Glc
# Method in brief: as §1
# [9] = molecular target: Fuc(a1-2)[Gal(a1-3)]Gal(b1-4)GlcNAc(b1-2)Man(a1-3)[Fuc(a1-2)[Gal(a1-3)]Gal(b1-4)GlcNAc(b1-2)Man(a1-6)]Man(b1-4)GlcNAc(b1-4)GlcNAc
# Method in brief: as §1
# [10] = molecular target: Fuc(a1-2)[GalNAc(a1-3)]Gal(b1-4)GlcNAc(b1-2)Man(a1-3)[Fuc(a1-2)[GalNAc(a1-3)]Gal(b1-4)GlcNAc(b1-2)Man(a1-6)]Man(b1-4)GlcNAc(b1-4)GlcNAc
# Method in brief: as §1
# [11] = molecular target: Fuc(a1-3)[Gal(b1-4)]GlcNAc(b1-6)GalNAc
# Method in brief: as §1
# [12] = molecular target: Gal(a1-3)Gal(b1-4)GlcNAc(b1-2)Man(a1-3)[Gal(a1-3)Gal(b1-4)GlcNAc(b1-2)Man(a1-6)]Man(b1-4)GlcNAc(b1-4)GlcNAc
# Method in brief: as §1
# [13] = molecular target: Gal(a1-3)[Gal(a1-4)]Gal(b1-4)GlcNAc
# Method in brief: as §1
# [14] = molecular target: Gal(a1-4)Gal(b1-3)GlcNAc(b1-2)Man(a1-3)[Gal(a1-4)Gal(b1-3)GlcNAc(b1-2)Man(a1-6)]Man(b1-4)GlcNAc(b1-4)GlcNAc
# Method in brief: as §1
# [15] = molecular target: Gal(b1-4)Gal
# Method in brief: as §1
# [16] = molecular target: Gal(b1-4)GlcNAc(b1-2)[Gal(b1-4)GlcNAc(b1-4)]Man(a1-3)[GlcNAc(b1-4)][Gal(b1-4)GlcNAc(b1-2)Man(a1-6)]Man(b1-4)GlcNAc(b1-4)GlcNAc
# Method in brief: as §1
# [17] = molecular target: Gal(b1-4)GlcNAc(b1-3)Gal(b1-3)GalNAc
# Method in brief: as §1
# [18] = molecular target: Gal(b1-4)GlcNAc(b1-3)Gal(b1-4)Glc
# Method in brief: as §1
# [19] = molecular target: Gal(b1-4)GlcNAc(b1-3)Gal(b1-4)GlcNAc(b1-2)Man(a1-3)[Gal(b1-4)GlcNAc(b1-3)Gal(b1-4)GlcNAc(b1-2)Man(a1-6)]Man(b1-4)GlcNAc(b1-4)[Fuc(a1-6)]GlcNAc
# Method in brief: as §1
# [20] = molecular target: Gal(b1-4)GlcNAc(b1-3)Gal(b1-4)GlcNAc(b1-3)Gal(b1-4)GlcNAc(b1-2)Man(a1-3)[Gal(b1-4)GlcNAc(b1-3)Gal(b1-4)GlcNAc(b1-3)Gal(b1-4)GlcNAc(b1-2)Man(a1-6)]Man(b1-4)GlcNAc(b1-4)GlcNAc
# Method in brief: as §1
# [21] = molecular target: Gal(b1-4)GlcNAc(b1-3)Gal(b1-4)GlcNAc(b1-3)Gal(b1-4)GlcNAc(b1-3)Gal(b1-4)GlcNAc(b1-3)Gal(b1-4)GlcNAc(b1-2)[Gal(b1-4)GlcNAc(b1-3)Gal(b1-4)GlcNAc(b1-3)Gal(b1-4)GlcNAc(b1-3)Gal(b1-4)GlcNAc(b1-3)Gal(b1-4)GlcNAc(b1-6)]Man(a1-6)[Gal(b1-4)GlcNAc(b1-3)Gal(b1-4)GlcNAc(b1-3)Gal(b1-4)GlcNAc(b1-3)Gal(b1-4)GlcNAc(b1-3)Gal(b1-4)GlcNAc(b1-2)Man(a1-3)]Man(b1-4)GlcNAc(b1-4)[Fuc(a1-6)]GlcNAc
# Method in brief: as §1
# [22] = molecular target: Gal(b1-4)GlcNAc(b1-3)GalNAc
# Method in brief: as §1
# [23] = molecular target: Gal(b1-4)GlcNAc(b1-6)[Gal(b1-3)]GalNAc
# Method in brief: as §1
# [24] = molecular target: Gal4S6S(b1-4)GlcNAc
# Method in brief: as §1
# [25] = molecular target: GalNAc(a1-3)Gal
# Method in brief: as §1
# [26] = molecular target: GlcNAc(b1-3)Fuc
# Method in brief: as §1
# [27] = molecular target: GlcNAc(b1-3)Gal(b1-4)GlcNAc(b1-3)Gal(b1-4)GlcNAc
# Method in brief: as §1
# [28] = molecular target: GlcNAc(b1-3)[GlcNAc(b1-4)][GlcNAc(b1-6)]GlcNAc
# Method in brief: as §1
# [29] = molecular target: GlcNAc(b1-4)Gal(b1-4)GlcNAc
# Method in brief: as §1
# [30] = molecular target: GlcNAc(b1-4)GlcNAc
# Method in brief: as §1
# [31] = molecular target: GlcNAc(b1-4)GlcNAc(b1-4)GlcNAc
# Method in brief: as §1
# [32] = molecular target: Kdn(a2-3)Gal(b1-4)GlcNAc
# Method in brief: as §1
# [33] = molecular target: Man(a1-3)[Man(a1-6)]Man(b1-4)GlcNAc(b1-4)GlcNAc
# Method in brief: as §1
# [34] = molecular target: MurNAc(b1-4)GlcNAc
# Method in brief: as §1
# [35] = molecular target: Neu5Ac(a2-3)Gal(b1-3)GalNAc
# Method in brief: as §1
# [36] = molecular target: Neu5Ac(a2-3)Gal(b1-3)GlcNAc(b1-2)Man
# Method in brief: as §1
# [37] = molecular target: Neu5Ac(a2-3)Gal(b1-3)GlcNAc(b1-2)Man(a1-3)[GlcNAc(b1-4)][Neu5Ac(a2-3)Gal(b1-3)GlcNAc(b1-2)Man(a1-6)]Man(b1-4)GlcNAc(b1-4)GlcNAc
# Method in brief: as §1
# [38] = molecular target: Neu5Ac(a2-3)Gal(b1-3)[Fuc(a1-4)]GlcNAc
# Method in brief: as §1
# [39] = molecular target: Neu5Ac(a2-3)Gal(b1-3)[Fuc(a1-4)]GlcNAc(b1-3)Gal(b1-4)[Fuc(a1-3)]GlcNAc
# Method in brief: as §1
# [40] = molecular target: Neu5Ac(a2-3)Gal(b1-3)[GlcNAc(b1-6)]GalNAc
# Method in brief: as §1
# [41] = molecular target: Neu5Ac(a2-3)Gal(b1-4)GlcNAc(b1-2)Man
# Method in brief: as §1
# [42] = molecular target: Neu5Ac(a2-3)Gal(b1-4)GlcNAc(b1-3)Gal
# Method in brief: as §1
# [43] = molecular target: Neu5Ac(a2-3)Gal(b1-4)GlcNAc(b1-3)Gal(b1-4)GlcNAc
# Method in brief: as §1
# [44] = molecular target: Neu5Ac(a2-3)Gal(b1-4)[Fuc(a1-3)]GlcNAc(b1-6)[Gal(b1-3)]GalNAc
# Method in brief: as §1
# [45] = molecular target: Neu5Ac(a2-6)Gal(b1-4)GlcNAc(b1-2)Man(a1-3)[Gal(b1-4)GlcNAc(b1-2)Man(a1-6)]Man(b1-4)GlcNAc(b1-4)GlcNAc
# Method in brief: as §1
# [46] = molecular target: Neu5Ac(a2-6)Gal(b1-4)GlcNAc(b1-2)Man(a1-3)[GlcNAc(b1-2)Man(a1-6)]Man(b1-4)GlcNAc(b1-4)GlcNAc
# Method in brief: as §1
# [47] = molecular target: Neu5Ac(a2-6)Gal(b1-4)GlcNAc(b1-2)Man(a1-3)[Neu5Ac(a2-6)Gal(b1-4)GlcNAc(b1-2)Man(a1-6)]Man(b1-4)GlcNAc(b1-4)GlcNAc
# Method in brief: as §1
# [48] = molecular target: Neu5Ac(a2-6)Gal(b1-4)GlcNAc(b1-3)Gal(b1-4)GlcNAc(b1-2)Man(a1-3)[Neu5Ac(a2-6)Gal(b1-4)GlcNAc(b1-3)Gal(b1-4)GlcNAc(b1-2)Man(a1-6)]GalNAc
# Method in brief: as §1
# [49] = molecular target: Neu5Ac(b2-6)Gal(b1-4)GlcNAc
# Method in brief: as §1
# [50] = molecular target: Neu5Gc(a2-6)Gal(b1-4)GlcNAc
# Method in brief: as §1
# [51] = molecular target: Neu5Gc(a2-8)Neu5Gc(a2-3)Gal(b1-4)GlcNAc
# Method in brief: as §1
binder,measurement,setting,value
B1,glycan array binding signal (z-score),[1],-0.133
same,glycan array binding signal (z-score),[2],-0.436
same,glycan array binding signal (z-score),[3],-0.312
same,glycan array binding signal (z-score),[4],-0.205
same,glycan array binding signal (z-score),[5],3.27
same,glycan array binding signal (z-score),[6],4.76
same,glycan array binding signal (z-score),[7],-0.468
same,glycan array binding signal (z-score),[8],-0.403
same,glycan array binding signal (z-score),[9],0.276
same,glycan array binding signal (z-score),[10],4.57
same,glycan array binding signal (z-score),[11],3.86
same,glycan array binding signal (z-score),[12],3.09
same,glycan array binding signal (z-score),[13],-0.211
same,glycan array binding signal (z-score),[14],5.85
same,glycan array binding signal (z-score),[15],-0.396
same,glycan array binding signal (z-score),[16],-0.319
same,glycan array binding signal (z-score),[17],-0.047
same,glycan array binding signal (z-score),[18],-0.296
same,glycan array binding signal (z-score),[19],3.44
same,glycan array binding signal (z-score),[20],6.91
same,glycan array binding signal (z-score),[21],0.566
same,glycan array binding signal (z-score),[22],-0.373
same,glycan array binding signal (z-score),[23],1.83
same,glycan array binding signal (z-score),[24],-0.352
same,glycan array binding signal (z-score),[25],3.89
same,glycan array binding signal (z-score),[26],-0.233
same,glycan array binding signal (z-score),[27],-0.415
same,glycan array binding signal (z-score),[28],-0.429
same,glycan array binding signal (z-score),[29],-0.256
same,glycan array binding signal (z-score),[30],-0.232
same,glycan array binding signal (z-score),[31],-0.408
same,glycan array binding signal (z-score),[32],-0.49
same,glycan array binding signal (z-score),[33],-0.376
same,glycan array binding signal (z-score),[34],-0.279
same,glycan array binding signal (z-score),[35],-0.423
same,glycan array binding signal (z-score),[36],-0.335
same,glycan array binding signal (z-score),[37],-0.407
same,glycan array binding signal (z-score),[38],-0.318
same,glycan array binding signal (z-score),[39],-0.388
same,glycan array binding signal (z-score),[40],-0.402
same,glycan array binding signal (z-score),[41],-0.25
same,glycan array binding signal (z-score),[42],-0.323
same,glycan array binding signal (z-score),[43],-0.162
same,glycan array binding signal (z-score),[44],3.09
same,glycan array binding signal (z-score),[45],0.37
same,glycan array binding signal (z-score),[46],-0.274
same,glycan array binding signal (z-score),[47],0.07
same,glycan array binding signal (z-score),[48],3.81
same,glycan array binding signal (z-score),[49],-0.393
same,glycan array binding signal (z-score),[50],-0.356
same,glycan array binding signal (z-score),[51],-0.395
